Experimental data reported in the supplement of paper PMC3545927.
The list shows a part of the results. How many sequences the whole screen found active is unknown.

Biological target: furin, P09958
Test: furin cleavage Z-score vs untreated control; higher = more cleavage, active = 3.5 or more, inactive = 1 or less, 8 variable residues between constant flanks
How it was run: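 Sequencing of released DNA, tagged with adapters by PCR, gave read counts used as abundance. That DNA was freed when purified furin cut N-terminally bead-bound 8-mer peptides fused to a cDNA oligonucleotide, in 0.01 ml reactions at 1:10 enzyme:substrate in 50 mM HEPES pH 7.5 with CaCl2 and NaCl, lasting 7.5, 15 or 30 min. The cleavage Z-score was the lowess-adjusted log count versus furin-free reactions, scaled by median absolute deviation.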

furin, P09958, sequence (P09958 whole entry): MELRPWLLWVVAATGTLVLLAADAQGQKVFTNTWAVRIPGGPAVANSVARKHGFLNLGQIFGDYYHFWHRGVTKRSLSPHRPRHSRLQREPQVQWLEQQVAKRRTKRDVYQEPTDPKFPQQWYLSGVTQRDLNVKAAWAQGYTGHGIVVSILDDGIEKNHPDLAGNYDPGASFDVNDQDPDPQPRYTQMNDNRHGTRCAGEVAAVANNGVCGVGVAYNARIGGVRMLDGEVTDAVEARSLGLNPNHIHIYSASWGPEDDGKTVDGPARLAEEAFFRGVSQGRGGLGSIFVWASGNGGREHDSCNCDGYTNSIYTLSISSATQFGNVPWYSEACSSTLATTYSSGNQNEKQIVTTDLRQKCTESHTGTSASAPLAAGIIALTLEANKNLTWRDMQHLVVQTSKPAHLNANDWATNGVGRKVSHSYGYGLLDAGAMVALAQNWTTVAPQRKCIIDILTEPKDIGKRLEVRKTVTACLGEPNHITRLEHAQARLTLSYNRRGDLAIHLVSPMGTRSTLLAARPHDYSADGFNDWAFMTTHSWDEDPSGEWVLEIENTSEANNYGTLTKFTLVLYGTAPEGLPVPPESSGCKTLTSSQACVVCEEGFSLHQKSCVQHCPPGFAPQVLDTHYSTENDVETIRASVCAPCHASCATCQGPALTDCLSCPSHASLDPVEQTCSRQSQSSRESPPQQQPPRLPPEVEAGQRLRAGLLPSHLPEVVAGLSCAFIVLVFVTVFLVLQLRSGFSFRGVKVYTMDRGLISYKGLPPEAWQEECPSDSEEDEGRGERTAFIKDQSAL

Sequence	furin cleavage Z-score (7.5 min)	furin cleavage Z-score (15 min)	furin cleavage Z-score (30 min)
CARHRRHHHQAGNASASA [FS-2337]	2.13	3.45	4 (active)
CARHRKHSPQAGNASASA [FS-2680]	0.00638 (inactive)	0.0202 (inactive)	-0.323 (inactive)
CAMEECSQHHAGNASASA [HC1775]	1.05	-0.421 (inactive)	0.321 (inactive)
CARMRRHHHHAGNASASA [FS-2158]	2.42	4.46 (active)	5.23 (active)
CAREKKAALEAGNASASA [FS-2656]	-1.1 (inactive)	1.19	0.78 (inactive)
CAHPKQEKRSAGNASASA [FS-1209]	-0.192 (inactive)	1 (inactive)	1.55
CAHPHRTKREAGNASASA [FS-795]	11.5 (active)	12 (active)	10.4 (active)
CAVPHPNIEEAGNASASA [HC839]	0.645 (inactive)	-1.08 (inactive)	0.089 (inactive)
CAHPKRAVREAGNASASA [FS-2864]	8.59 (active)	8.52 (active)	7.41 (active)
CAQAGRSRKEAGNASASA [FS-950]	0.322 (inactive)	-1.35 (inactive)	0.565 (inactive)
CALTERTKREAGNASASA [FS-1138]	12.3 (active)	13 (active)	9.22 (active)
CALTESTLSTAGNASASA [HC1328]	-0.00854 (inactive)	0.199 (inactive)	1.01
CAHPHRQRKEAGNASASA [FS-1009]	2.12	4.93 (active)	2.5
CAHRSRKAKEAGNASASA [FS-1010]	1.54	0.417 (inactive)	1.2
CAVIAPAVQTAGNASASA [HC1033]	0.392 (inactive)	0.329 (inactive)	0.692 (inactive)
CAFFTELDGVAGNASASA [HC1221]	-0.975 (inactive)	-0.00103 (inactive)	-0.854 (inactive)
CAEVPCHRPFAGNASASA [HC2407]	-0.191 (inactive)	0.106 (inactive)	0.623 (inactive)
CAECVVCCSMAGNASASA [HC2140]	0.85 (inactive)	1.09	-0.883 (inactive)
CAEVPCHRPYAGNASASA [HC2409]	0.869 (inactive)	-0.249 (inactive)	1.01
CAEVVTSCWVAGNASASA [HC2220]	-1.37 (inactive)	0.202 (inactive)	-0.78 (inactive)
CAVVCCSRSYAGNASASA [HC2053]	-1.24 (inactive)	-0.358 (inactive)	0.798 (inactive)
CACVCCSMSYAGNASASA [HC2000]	-0.467 (inactive)	-0.374 (inactive)	0.0175 (inactive)

Sequence	furin cleavage Z-score (7.5 min)	furin cleavage Z-score (15 min)	furin cleavage Z-score (30 min)
CAMKKRTKRLAGNASASA [FS-365]	9.31 (active)	8.89 (active)	7.26 (active)
CAANRRDVRLAGNASASA [FS-322]	0.0384 (inactive)	-1.82 (inactive)	1.41
CAMWKCLIRLAGNASASA [HC964]	0.587 (inactive)	2.14	2
CAGKKRTVEMAGNASASA [FS-2861]	-0.948 (inactive)	0.0508 (inactive)	-1.47 (inactive)
CASNQRPKRLAGNASASA [FS-298]	5.25 (active)	8.19 (active)	7.26 (active)
CASPSRTKRLAGNASASA [FS-870]	7.89 (active)	8.76 (active)	6.67 (active)
CAEVVCHRPSAGNASASA [HC2350]	-0.3 (inactive)	0.778 (inactive)	0.34 (inactive)
CADWMEECSQAGNASASA [HC1808]	0.73 (inactive)	-0.408 (inactive)	-0.438 (inactive)
CAVVCCSMSMAGNASASA [HC2086]	0.14 (inactive)	-1.35 (inactive)	0.14 (inactive)
CAVPQSFQVAAGNASASA [HC770]	-0.249 (inactive)	-1.95 (inactive)	-0.519 (inactive)
CAHPQRSKKAAGNASASA [FS-248]	-0.0765 (inactive)	0.432 (inactive)	1.4
CAVTQRSKRAAGNASASA [FS-388]	10.4 (active)	9.15 (active)	7.46 (active)
CAGWLRSKKAAGNASASA [FS-1530]	-0.625 (inactive)	-0.994 (inactive)	-0.39 (inactive)
CATQQRSKRAAGNASASA [FS-1496]	7.63 (active)	7.61 (active)	6.89 (active)
CAPSQRSKRPAGNASASA [FS-477]	-0.582 (inactive)	0.273 (inactive)	-0.55 (inactive)
CAGRKPARLIAGNASASA [HC1447]	-1.48 (inactive)	-1.33 (inactive)	-0.697 (inactive)
CARHVRSYNHAGNASASA [FS-2026]	0.349 (inactive)	0.971 (inactive)	3.01
CARHVRISRSAGNASASA [FS-708]	10.5 (active)	10.5 (active)	7.87 (active)
CAPAGRISRSAGNASASA [FS-835]	6.15 (active)	10.5 (active)	8.23 (active)
CAIPLVGAPLAGNASASA [HC229]	-1.25 (inactive)	-1.1 (inactive)	-0.498 (inactive)
CAYGVGSSIAAGNASASA [HC512]	-0.889 (inactive)	-1.2 (inactive)	0.412 (inactive)
